Data reported in article PMC9838217, “Structure of SALL4 zinc finger domain reveals link between AT-rich DNA binding and Okihiro syndrome”.
Numbering of substitutions follows the chain as printed.

The sequences below were run against T1, SALL4 ZFC4 WT (HT-SELEX) (Mus musculus, UniProt Q8BX22 870-940) (assay: HT-SELEX; high values mean tight binding). Settings: protein: recombinant; vector His6-GST; dsDNA, one strand shown.
T1 sequence: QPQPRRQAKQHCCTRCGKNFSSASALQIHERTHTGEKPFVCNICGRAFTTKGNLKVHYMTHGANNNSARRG
In short: (§1)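 Purified recombinant mouse SALL4 zinc finger cluster 4 (residues 870–940, 1 µg) and library DNA (1.5 µg first cycle, 200 ng later) were incubated for 10 min at room temperature in 100 µl of 10 mM Tris–HCl pH 7.5, 50 mM NaCl, poly(dI-dC) and DTT. After Ni2+ bead capture and up to 6 triplicate cycles of selection, DNA was MiSeq-sequenced and scanned for 6-mers. Binding signal is the fold change in each canonical k-mer's read fraction relative to the initial random library.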

Row | Sequence | binding signal
1 | ACACCA | 0.735 ± 0.0297 fold-change vs cycle 0
2 | GATCAA | 1.21 ± 0.0612 fold-change vs cycle 0
3 | AATCAG | 1.32 ± 0.0871 fold-change vs cycle 0
4 | GTTCGA | 0.639 ± 0.0126 fold-change vs cycle 0
5 | AGCATA | 1.26 ± 0.0848 fold-change vs cycle 0
6 | TCTAGA | 1.32 ± 0.134 fold-change vs cycle 0
7 | GAAAAC | 1.08 ± 0.0562 fold-change vs cycle 0
8 | ACTTCA | 1.4 ± 0.0494 fold-change vs cycle 0
9 | AGTCAG | 0.822 ± 0.0342 fold-change vs cycle 0
10 | AAGCGA | 0.546 ± 0.0399 fold-change vs cycle 0
11 | CTCTTC | 1.02 ± 0.0449 fold-change vs cycle 0
12 | GAGGAA | 0.874 ± 0.0788 fold-change vs cycle 0
13 | GTGAGA | 0.859 ± 0.0299 fold-change vs cycle 0
14 | CATGAA | 1.36 ± 0.0383 fold-change vs cycle 0
15 | AGGTAA | 1.45 ± 0.0617 fold-change vs cycle 0
16 | CTGCTA | 0.699 ± 0.028 fold-change vs cycle 0
17 | GTACAA | 1.14 ± 0.0399 fold-change vs cycle 0
18 | CACCAG | 0.43 ± 0.0196 fold-change vs cycle 0
19 | AAACGA | 1.06 ± 0.0291 fold-change vs cycle 0
20 | AATACC | 1.3 ± 0.0373 fold-change vs cycle 0

Row | Sequence | binding signal
21 | AAGATG | 1.395 ± 0.00326 fold-change vs cycle 0
22 | ATGTAG | 1.34 ± 0.0549 fold-change vs cycle 0
23 | AATCCT | 1.47 ± 0.0694 fold-change vs cycle 0
24 | CCTATA | 1.35 ± 0.0444 fold-change vs cycle 0
25 | ACTAAC | 1.38 ± 0.0461 fold-change vs cycle 0
26 | ACATGT | 1.28 ± 0.0279 fold-change vs cycle 0
27 | AAGGGT | 0.858 ± 0.0423 fold-change vs cycle 0
28 | AAGGTA | 1.42 ± 0.048 fold-change vs cycle 0
29 | AACTTC | 1.37 ± 0.0514 fold-change vs cycle 0
30 | AGTGTA | 1.32 ± 0.061 fold-change vs cycle 0
31 | AAGGAT | 1.54 ± 0.0522 fold-change vs cycle 0
32 | ACTAGG | 0.871 ± 0.0329 fold-change vs cycle 0
33 | CGAACC | 0.34 ± 0.0157 fold-change vs cycle 0
34 | ACCATC | 0.858 ± 0.0322 fold-change vs cycle 0
35 | CGATCA | 0.683 ± 0.0475 fold-change vs cycle 0
36 | AGAGAG | 0.922 ± 0.0426 fold-change vs cycle 0
37 | AACTGA | 1.35 ± 0.0349 fold-change vs cycle 0
38 | CTACTA | 1.31 ± 0.0478 fold-change vs cycle 0
39 | AACTAG | 1.31 ± 0.0615 fold-change vs cycle 0
40 | GGACGA | 0.34 ± 0.0131 fold-change vs cycle 0

The sequences below were run against T2, SALL4 ZFC4 R900W (HT-SELEX) (Mus musculus, UniProt Q8BX22 870-940, R900W) (assay: HT-SELEX; high values mean tight binding). Settings: protein: recombinant; vector His6-GST; dsDNA, one strand shown.
T2 sequence: T1 sequence with R31W
In short: as §1

Row | Sequence | binding signal
41 | ACACCA | 0.841 ± 0.0318 fold-change vs cycle 0
42 | GATCAA | 1.36 ± 0.014 fold-change vs cycle 0
43 | AATCAG | 1.38 ± 0.0901 fold-change vs cycle 0
44 | GTTCGA | 0.724 ± 0.0149 fold-change vs cycle 0
45 | AGCATA | 1.27 ± 0.0243 fold-change vs cycle 0
46 | TCTAGA | 1.49 ± 0.119 fold-change vs cycle 0
47 | GAAAAC | 1.19 ± 0.062 fold-change vs cycle 0
48 | ACTTCA | 1.53 ± 0.0862 fold-change vs cycle 0
49 | AGTCAG | 0.958 ± 0.0579 fold-change vs cycle 0
50 | AAGCGA | 0.616 ± 0.0449 fold-change vs cycle 0
51 | CTCTTC | 1.24 ± 0.0397 fold-change vs cycle 0
52 | GAGGAA | 1.03 ± 0.0537 fold-change vs cycle 0
53 | GTGAGA | 0.971 ± 0.0233 fold-change vs cycle 0
54 | CATGAA | 1.4 ± 0.0692 fold-change vs cycle 0
55 | AGGTAA | 1.58 ± 0.118 fold-change vs cycle 0
56 | CTGCTA | 0.757 ± 0.0335 fold-change vs cycle 0
57 | GTACAA | 1.26 ± 0.0443 fold-change vs cycle 0
58 | CACCAG | 0.526 ± 0.014 fold-change vs cycle 0
59 | AATACC | 1.33 ± 0.0245 fold-change vs cycle 0
60 | AAGATG | 1.5 ± 0.0687 fold-change vs cycle 0

Row | Sequence | binding signal
61 | ATGTAG | 1.41 ± 0.0727 fold-change vs cycle 0
62 | AATCCT | 1.58 ± 0.0929 fold-change vs cycle 0
63 | CCTATA | 1.4 ± 0.0411 fold-change vs cycle 0
64 | ACTAAC | 1.53 ± 0.0676 fold-change vs cycle 0
65 | ACATGT | 1.4 ± 0.0207 fold-change vs cycle 0
66 | AAGGGT | 1.01 ± 0.023 fold-change vs cycle 0
67 | AAGGTA | 1.59 ± 0.0717 fold-change vs cycle 0
68 | AACTTC | 1.52 ± 0.0544 fold-change vs cycle 0
69 | AGTGTA | 1.43 ± 0.0767 fold-change vs cycle 0
70 | AAGGAT | 1.72 ± 0.118 fold-change vs cycle 0
71 | ACTAGG | 1.01 ± 0.0248 fold-change vs cycle 0
72 | CGAACC | 0.416 ± 0.00929 fold-change vs cycle 0
73 | ACCATC | 0.944 ± 0.0334 fold-change vs cycle 0
74 | CGATCA | 0.7718 ± 0.00739 fold-change vs cycle 0
75 | AGAGAG | 1.09 ± 0.0215 fold-change vs cycle 0
76 | AACTGA | 1.44 ± 0.0702 fold-change vs cycle 0
77 | CTACTA | 1.47 ± 0.0658 fold-change vs cycle 0
78 | AACTAG | 1.4 ± 0.0768 fold-change vs cycle 0
79 | GGACGA | 0.412 ± 0.0156 fold-change vs cycle 0

What follows are sequences tested against T3, SALL4 ZFC4 G921D (HT-SELEX) (Mus musculus, UniProt Q8BX22 870-940, G921D) (assay: HT-SELEX; high values mean tight binding). Settings: protein: recombinant; vector His6-GST; dsDNA, one strand shown.
T3 sequence: T1 sequence with G52D
In short: as §1

Row | Sequence | binding signal
80 | ACACCA | 0.903 ± 0.0271 fold-change vs cycle 0
81 | GTTCGA | 0.821 ± 0.0291 fold-change vs cycle 0
82 | TCTAGA | 1.41 ± 0.147 fold-change vs cycle 0
83 | AAGCGA | 0.734 ± 0.0783 fold-change vs cycle 0
84 | GTGAGA | 0.986 ± 0.0119 fold-change vs cycle 0
85 | CTGCTA | 0.816 ± 0.0523 fold-change vs cycle 0
86 | GTACAA | 1.22 ± 0.0489 fold-change vs cycle 0
87 | CACCAG | 0.606 ± 0.0242 fold-change vs cycle 0
88 | ACTAAC | 1.43 ± 0.0927 fold-change vs cycle 0
89 | AACTTC | 1.4 ± 0.0625 fold-change vs cycle 0
90 | AGTGTA | 1.36 ± 0.1 fold-change vs cycle 0
91 | CGAACC | 0.549 ± 0.0764 fold-change vs cycle 0
92 | ACCATC | 0.994 ± 0.0236 fold-change vs cycle 0
93 | CGATCA | 0.896 ± 0.0609 fold-change vs cycle 0
94 | AGAGAG | 1.14 ± 0.0249 fold-change vs cycle 0
95 | CTACTA | 1.39 ± 0.0974 fold-change vs cycle 0
96 | GGACGA | 0.498 ± 0.0522 fold-change vs cycle 0
